Source: PubChem BioAssay (NCATS)
Records with an inconclusive call do not appear. Unmarked numbers belong to inactive results. The source made the active and inactive calls. The call rests on the fitted dose curve; in most records, active means well fitted cell-killing curve with a large enough effect; inconclusive means small, poorly fitted or top-dose-only effect, or effect the other way; inactive means no such curve, though single readings can be large or run the other way. Starred links: 1 amine or outer side, 2 acyl side, 3 side chain; linkers in the order of their positions; H or OH if unused. Positions of bridges follow the written chain, without caps; N, C: chain ends. Non-standard residues stand in square brackets, D forms with d. Residues, ends and D or L forms follow the SMILES beside them. Chains are numbered I, II in the order given. Actinocin(9to1) = Cc1c2oc3c(C)ccc(C(=O)[*:1])c3nc-2c(C(=O)[*:2])c(N)c1=O; NMeV = CN[CH](C(=O)O)C(C)C; Sar = CNCC(=O)O

Assay: Quantitative High-Throughput drug screen in 47 multiple myeloma cell lines against the NCATS MIPE library collection: AMO1_DSMZ cell viability assay (AID 1918927; further: nearly all actives have a fitted effect of over 30% in size)
Conditions: AMO1 myeloma cells viability, CellTiter-Glo ATP luminescence, 48 h; series mostly up to 45.8 µM; viability, % of DMSO: at the top concentration
Excerpt: PI: Beverly A. Mock Ph.D.
Laboratory of Cancer Biology and Genetics,
Center for Cancer Research, National Cancer Institute,
National Institute of Health, Bethesda, Maryland
Drug resistance and disease progression are common in multiple myeloma (MM) patients, underscoring the need for new therapeutic combinations. […] We hypothesized that effective combinations would reduce MYC expression and enhance p16 activity. […] These preclinical data identify potentially useful drug combinations for evaluation in drug-resistant MM and reveal potential mechanisms of combined drug sensitivity.
Described herein is the primary MIPE qHTS used to cherrypick compounds. Validated compounds were then further tested for potential synergistic activiy.
[1] Peat TJ, Gaikwad SM, Dubois W, Gyabaah-Kessie N, Zhang S, Gorjifard S, Phyo Z, Andres M, Hughitt VK, Simpson RM, Miller MA, Girvin AT, Taylor A, Williams D, D'Antonio N, Zhang Y, Rajagopalan A, Flietner E, Wilson K, Zhang X, Shinn P, Klumpp-Thomas C, McKnight C, Itkin Z, Chen L, Kazandijian D, Zhang J, Michalowski AM, Simmons JK, Keats J, Thomas CJ, Mock BA. Drug combinations identified by high-throughput screening promote cell cycle transition and upregulate Smad pathways in myeloma. Cancer Lett. 2023 Aug 1;568:216284. doi: 10.1016/j.canlet.2023.216284. Epub 2023 Jun 24. PMID: 37356470; PMCID: PMC10408729.
SEQUENCE No. (e.g., 1, 2, 3, etc.); […] (e.g., Cells, Incubation, Reagent, etc.); VALUE and DESCRIPTION.
1; Cells; 5 uL; white, solid bottom 1536-well Greiner assay plate.
2; Compounds; 23 nL; Kalypsis pin tool (Wako USA) equipped with a 1536-well pin head to transfer to the assay plates.
3; Incubation; 48 hours; 37C incubation.
4; Reagent;5uL; CellTiter Glo (Promega).
5; Detector; 425V; Luminescence; Viewlux PerkinElmer.
NOTES (numbers refer to Sequence numbers above)
1. The cell-based screening methods employed in this study were like those previously published. Briefly, the corresponding myeloma cell lines were screened in 1,536-well plates with 500 cells, 5-uL per well for inhibition of cell viability (assessed by measuring ATP levels with CellTiterGlo).
2. NCATS MIPE 4.0 library of approved and investigational drugs were added using the Kalypsis pin tool. Wells treated with DMSO only for 100% viability and media only wells for 0% viability were used as controls.
3. The assay plates were covered and incubated for 48 hours in a 37C, 5% CO2 incubator with controlled humidity.
4. After 48 hours, CellTilter-GloTM luminescent substrate mix (Promega) reagent was added to the assay plate and plates we incubated for 5 min at room temperature.
5. Signal was measured as median relative luminescence units on a ViewLux (PerkinElmer) multiplate reader.
[1] Heske CM, Davis MI, Baumgart JT, Wilson K, Gormally MV, Chen L, Zhang X, Ceribelli M, Duveau DY, Guha R, Ferrer M, Arnaldez FI, Ji J, Tran HL, Zhang Y, Mendoza A, Helman LJ, Thomas CJ. Matrix Screen Identifies Synergistic Combination of PARP Inhibitors and Nicotinamide Phosphoribosyltransferase (NAMPT) Inhibitors in Ewing Sarcoma. Clin Cancer Res. 2017 Dec 1;23(23):7301-7311. doi: 10.1158/1078-0432.CCR-17-1121. Epub 2017 Sep 12. PMID: 28899971; PMCID: PMC6636827.
Potency means the concentration at half of the fitted maximal effect.

Structure (SMILES)	Potency	viability, % of DMSO
O=C(Nc1cc2cc[nH]c2cn1)c1ccccc1	10.5 µM (active)	–
CC(=O)N[C@@H]1[C@H](O[C@@H]2c3ccc(c(Cl)c3)Oc3cc4cc(c3O[C@H]3O[C@H](CO)[C@@H](O)[C@H](O)[C@H]3NC(=O)CCCCCCCC(C)C)Oc3ccc(cc3Cl)C[C@H]3NC(=O)[C@H](N)c5ccc(O)c(c5)Oc5cc(O)cc(c5)[C@H](NC3=O)C(=O)N[C@H]4C(=O)N[C@H]3C(=O)N[C@@H]2C(=O)N[C@@H](C(=O)O)c2cc(O)cc(O[C@H]4O[C@H](CO)[C@@H](O)[C@H](O)[C@H]4O)c2-c2cc3ccc2O)O[C@H](CO)[C@@H](O)[C@@H]1O	–	109%
CC(C)N1[N]C(=C2C=c3cc(O)ccc3=N2)c2c(N)ncnc21	0.662 µM (active)	–
O=C(O)C=Cc1ccc(Cn2ccnc2)cc1	0.372 µM (active)	–
CC(=O)O[C@@]12CO[C@H]1C[C@H](O)[C@@]1(C)C(=O)[C@H](O)C3=C(C)[C@@H](OC(=O)C(O)[C@@H](NC(=O)OC(C)(C)C)c4ccccc4)C[C@@](O)([C@@H](OC(=O)c4ccccc4)[C@@H]21)C3(C)C (stereo not given in full)	–	20.1%
Cn1cc(CNCC2CCN(c3ncc(C(=O)NO)cn3)CC2)c2ccccc21	0.0526 µM (active)	–
Nc1ccc(C(=O)Nc2cccc(-c3nc(N4CCOCC4)c4oc5ncccc5c4n3)c2)cn1	6.62 µM (active)	–
COc1cccc2c1C(=O)c1c(O)c3c(c(O)c1C2=O)C[C@@](O)(C(C)=O)C[C@H]3O[C@H]1C[C@H](N)[C@H](O)[C@H](C)O1	0.118 µM (active)	–
CC(C)(C)[N+]([O-])=Cc1ccc(S(=O)(=O)O)cc1S(=O)(=O)O	–	126%
CCCCCN=C(N)NN=Cc1c[nH]c2ccc(OC)cc12	1.32 µM (active)	–
N#Cc1c(NC(=O)c2cccc3ccccc23)sc2c1CCCC2	0.118 µM (active)	–
Cc1cncc2cccc(S(=O)(=O)N3CCCN(C(=O)CN)C[C@@H]3C)c12	10.5 µM (active)	–
CCN1CCN(C(=O)N[C@H](C(=O)N[C@@H]2C(=O)N3C(C(=O)O)=C(CSc4nnnn4C)CS[C@@H]23)c2ccc(O)cc2)C(=O)C1=O	–	124% [at 15.3 µM]
COc1cc(C)c(Sc2cnc(NC(=O)c3ccc(CNC(C)C(C)(C)C)cc3)s2)cc1C(=O)N1CCN(C(C)=O)CC1 (stereo not given)	5.26 µM (active)	–
CCc1nc(-c2cccc(C)c2)c(-c2ccnc(NC(=O)c3ccccc3)c2)s1	18.7 µM (active)	–
COc1cc(C[C@@H](CO)[C@H](CO)Cc2ccc(O)c(OC)c2)ccc1O	4.69 µM (active)	–
O=C1c2c(O)cccc2[C@@H]([C@@H]2O[C@H](CO)[C@@H](O)[C@H](O)[C@H]2O)c2cc(CO)cc(O)c21	–	110%
CCN(CC)CCCCNc1ncc2c(n1)N(C)C(=O)N(c1c(Cl)c(OC)cc(OC)c1Cl)C2	–	107%
NC(=O)c1ncn([C@@H]2O[C@H](CO)[C@@H](O)[C@@H]2O)c1O	–	97.5%
O=C(O)CCCCCC(=O)NN=C1CCCC1	–	120%

Structure (SMILES)	Potency	viability, % of DMSO
CC1(C)CC(O)CC(C)(C)N1[O]	–	106%
C=C1C(=CC=C2CCC[C@]3(C)[C@@H]([C@H](C)CCCC(C)(C)O)CC[C@@H]23)C[C@@H](O)C[C@@H]1O	0.935 µM (active)	–
CCOc1cc2ncc(C#N)c(Nc3ccc(OCc4ccccn4)c(Cl)c3)c2cc1NC(=O)C=CCN(C)C	0.0935 µM (active)	–
CC(C)(N)c1ccc(-c2nc3ccccc3nc2-c2ccccc2)cc1	14.8 µM (active)	–
COc1cc2ncnc(Nc3cccc(Br)c3)c2cc1OC	3.72 µM (active)	–
CCOC(=O)N1CCN([N+]([O-])=NOc2ccc([N+](=O)[O-])cc2[N+](=O)[O-])CC1	10.5 µM (active)	–
NC1=N[C@H]2[C@H](CS[C@H]2CCCCC(=O)O)N1	–	115% [at 23.2 µM]
C=CC(=O)Nc1ccc2ncnc(Nc3ccc(OCc4cccc(F)c4)c(Cl)c3)c2c1	0.0209 µM (active)	–
c1ccc2c(Oc3nc(Nc4ccc(N5CCOCC5)cc4)c4ncn(C5CCCCC5)c4n3)cccc2c1	9.35 µM (active)	–
O=C(C=CC=Cc1ccc2c(c1)OCO2)N1CCCCC1	–	83.7%
C[C@@]12C(=O)OC(=O)[C@@]1(C)C1CCC2O1	1.32 µM (active)	–
Cc1c2oc3c(C)ccc(C(=O)NC4C(=O)NC(C(C)C)C(=O)N5CCCC5C(=O)N(C)CC(=O)N(C)C(C(C)C)C(=O)OC4C)c3nc-2c(C(=O)NC2C(=O)NC(C(C)C)C(=O)N3CCCC3C(=O)N(C)CC(=O)N(C)C(C(C)C)C(=O)OC2C)c(N)c1=O (stereo not given) (I: TVP[Sar][NMeV] / II: TVP[Sar][NMeV]; ester I:1-I:C, II:1-II:C; linker I:N-II:N via Actinocin(9to1); configuration not given here)	–	2.33%
C#Cc1cccc(Nc2ncnc3cc(OCCOC)c(OCCO)cc23)c1	2.35 µM (active)	–
CC(C)c1cnn2c(NCc3ccccc3)cc(NCCCCCCN)nc12	23.5 µM (active)	–
Cc1ccc([N+](=O)[O-])cc1S(=O)(=O)N(C)N=Cc1cnc2ccc(Br)cn12	0.0148 µM (active)	–
COC(=O)[C@H](CCCN=C(N)N)NS(=O)(=O)c1ccc(C)cc1	–	124%
COc1cc([C@@H]2c3cc4c(cc3[C@@H](O[C@@H]3O[C@@H]5CO[C@@H](c6cccs6)O[C@@H]5[C@H](O)[C@@H]3O)[C@H]3COC(=O)[C@H]23)OCO4)cc(OC)c1O	0.59 µM (active)	–
Cc1cc(O)c2c(c1)C(=O)c1cccc(O)c1C2=O	–	109%
Nc1nc2c(c(=O)[nH]1)N(C=O)[C@H](CNc1ccc(C(=O)N[C@@H](CCC(=O)O)C(=O)O)cc1)CN2	–	152%
COc1ccnc2[nH]cc(C(=O)C(=O)N3CCN(C(=O)c4ccccc4)C[C@@H]3C)c12	–	104%
